# From PubChem
# Vif-APOBEC3F blk: Vif-A3F binding inhibition | HeLa A3F-eYFP + Vif (tagged APOBEC3F with the HIV-1 protein that degrades it), YFP fluorescence increase | Potency, µM (highest dose often 46.1 µM), without a hit: at the top dose activity, negative = active | 390,000 compounds, 0.2% hits | AID 602313; note: potency is the fitted concentration of half-maximal effect; % of control where 0% means no effect; nearly all actives have a fitted effect of over 65% in size
#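 HeLa cells stably expressing Vif plus C-terminally eYFP-tagged A3F were seeded, incubated overnight at 37 deg C, dosed with compound, incubated overnight again at 37 deg C. Yellow fluorescence (Ex 488/Em 500-530) reported blocked Vif-mediated A3F-eYFP degradation.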
# Glioma ERSR ind: inducers of ER stress response in human glioma cells | 420,000 compounds, 0.02% hits | AID 602332 | U87-MG GRP78 promoter luciferase reporter, 16 h | Potency, µM, inactives show top-dose activation, usual class: activators; note: potency is the fitted concentration of half-maximal effect; series mostly up to about 76 µM; % of control where 0% means no effect; nearly all actives have a fitted effect of over 35% in size
#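 Stably transfected U87-MG human glioma cells carrying a GRP78-based luminescent sensor were seeded at 1000 cells/well, pin-dosed with compounds and incubated 16 h. Luciferase reagent was then added, and end-point luminescence was read after 10 min at room temperature.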
# TRPML1 blocker: human mucolipin-1 channel inhibition | activity change, negative = inhibition, % (test concentration not listed) | Q9GZU1 | AID 624415 | TRPML1-inducible cells, Ca2+ dye fluorescence, FDSS; active compounds read low; inhibition of EC80 agonist-evoked calcium signal | 390,000 compounds, 0.02% hits; in the data active = activity change below about -50%; inconclusive = between about -30% and that limit;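 note: stimulus is agonist 54-4 at its EC80 concentration; % is set by controls: 0 for no effect and ±100 for the full control effect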
#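 Tet-induced TRPML1-DL cells loaded with Ca8 no-wash calcium dye were read kinetically on FDSS. Compound addition was followed by EC80 agonist 54-4 (4 uM final); inhibition was read over 110 s.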
# Vif-APOBEC3G blk: blocks the Vif interaction with human APOBEC3G. 410,000 compounds, 0.076% hits. Q9HC16. Potency, µM (top dose mostly 46.1 µM), without a hit: at the highest dose activity, negative = active, usual class: inhibitors. HeLa A3G-eYFP + Vif (tagged APOBEC3G with the HIV-1 protein that degrades it), YFP fluorescence, overnight; note: potency is the fitted concentration of half-maximal effect; % is set by controls: 0 for no effect and ±100 for the full control effect; nearly all actives have a fitted effect of over 60% in size
#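 HeLa cells stably expressing Vif and C-terminally eYFP-tagged A3G, seeded overnight at 37 deg C, then exposed to compound by pintool overnight at 37 deg C. Rise in yellow fluorescence (Ex 488/Em 500-530, Acumen) marks blocked Vif-driven A3G degradation.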
# ALOX12 inh: ALOX12 (human) lipoxygenase inhibition. purified 12hLO, xylenol orange hydroperoxide absorbance. 580,000 compounds, 1.1% hits. Potency, µM (series often up to 108 µM), without a hit: at the top dose activity change, negative = inhibition, usual class: inhibitors. P18054; note: potency is the fitted concentration of half-maximal effect; % is set by controls: 0 for no effect and ±100 for the full control effect
# Target sequence (P18054 whole entry, looked up): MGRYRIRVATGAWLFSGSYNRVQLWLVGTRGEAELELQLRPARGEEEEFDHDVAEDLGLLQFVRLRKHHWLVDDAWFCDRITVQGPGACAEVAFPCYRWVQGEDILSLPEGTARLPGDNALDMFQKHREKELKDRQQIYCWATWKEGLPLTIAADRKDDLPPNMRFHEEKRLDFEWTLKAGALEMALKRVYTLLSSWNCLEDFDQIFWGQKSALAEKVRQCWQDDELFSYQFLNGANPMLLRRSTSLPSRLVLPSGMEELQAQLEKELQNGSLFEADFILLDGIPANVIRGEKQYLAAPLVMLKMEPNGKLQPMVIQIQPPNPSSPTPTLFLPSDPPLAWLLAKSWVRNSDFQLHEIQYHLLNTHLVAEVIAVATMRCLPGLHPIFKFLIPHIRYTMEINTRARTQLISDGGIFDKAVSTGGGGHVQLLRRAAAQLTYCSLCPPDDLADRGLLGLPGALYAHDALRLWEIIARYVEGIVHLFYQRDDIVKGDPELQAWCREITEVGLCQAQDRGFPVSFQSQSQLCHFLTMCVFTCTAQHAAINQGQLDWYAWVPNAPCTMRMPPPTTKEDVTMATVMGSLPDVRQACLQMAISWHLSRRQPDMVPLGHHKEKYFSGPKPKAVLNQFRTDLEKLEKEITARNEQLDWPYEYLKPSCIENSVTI
#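 Purified human 12hLO (150 nM final) in 25 mM Hepes, 0.01% Triton X-100, pH 7.0 was preincubated 15 min at room temperature with compound. Then 40 uM arachidonic acid was added, 30 min. Hydroperoxide was read by Fe-XO absorbance ratio 573/405 nm.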
# TRPML1 ag: agonists of human TRPML1 channel; activation, % (no concentration beside the values); Q9GZU1; AID 624414; TRPML1-expressing cells, Ca2+ dye fluorescence, FDSS; 410,000 compounds, 0.12% hits; in the data active = activation above about 50%; inconclusive = mostly about 30% to 49%; note: 0% is about no effect
#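 Tet-induced TRPML1-DL cells, 1,500 per well, cultured overnight, were loaded with a no-wash Ca2+ dye for 45–90 min. Calcium fluorescence was recorded on the FDSS for 110 s after compound addition, before the EC80 agonist (4 uM 54-4) was added.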
# Active calls of the source: *; ? = inconclusive; nt = no result shown; ! = not active in a repeat. This is a sample that favours compounds with a hit; in the whole collection about 1.3% have one here. Unless noted, calls come from the whole dose curve; as a rule, active = well fitted curve in the direction sought with a large enough effect; inconclusive = small, poorly fitted or top-dose-only effect, or another doubt; inactive = no such curve, though single readings can be large; an effect the other way counts as inactive or inconclusive.
SMILES,Vif-APOBEC3F blk,Glioma ERSR ind,TRPML1 blocker,Vif-APOBEC3G blk,ALOX12 inh,TRPML1 ag
CC(=O)N1CCN(C(C(=O)O)c2c[nH]c3ccc(C)cc23)CC1 (stereo not drawn),nt,nt,nt,nt,-3%,nt
S=C(NCc1ccc2[nH]c3c(c2c1)CCCC3)Nc1ccccc1,-1%,0%,6,-2%,40µM*,1
S=c1nc[nH]c2c1sc1nc(-c3ccccc3)c3c(c12)CCCC3,-5%,-5%,5,-6%,45µM*,0
C[C@@H](NC(=O)C1CC1)c1c(-c2ccc(F)cc2)noc1C(=O)O,nt,nt,nt,nt,50µM*,nt
COc1ccc(N/C=C2\CCOC2=O)cc1,-23%,-1%,18,0%,-16%,-1
NC(=O)c1ccc(C(=O)NN=C(c2ccccc2)c2ccccc2)s1,nt,nt,nt,nt,3%,nt
COC(=O)c1c(C)sc(-c2c(-c3ccc(F)cc3)[nH]c3[nH]c(=O)[nH]c(=O)c23)c1O,nt,nt,-2,nt,45µM*,9
CCN(CC)C(=O)C(C)[C@@H]1CC[C@@]2(C)Cc3sc(NC(=O)C4CC4)nc3[C@@H](C)[C@@H]2[C@H]1O (stereo partly drawn),nt,nt,nt,nt,0%,nt
CCc1ccc(Nc2ccc3cc(S(=O)(=O)N4CCCC4)ccc3n2)cc1,nt,nt,nt,nt,14µM*,nt
Cc1cc(Cl)cc2c(C=O)c(C(C)(C)C)[nH]c12,nt,nt,nt,nt,13%,nt
Cc1[nH]n(-c2ccccc2)c(=O)c1Sc1ccc(Cl)cc1,-7%,-1%,-4,-2%,?,0
Cc1nc2ccc(Cl)c([N+](=O)[O-])c2nc1C,nt,nt,nt,nt,-20%,nt
COCCOc1ccc(C(=O)/C=C/c2ccc(O)cc2)cc1OC,nt,nt,nt,nt,-4%,nt
CCOC(=O)/C(C#N)=C\C=C1C=CN(C)C=C1,22µM*,-3%,0,?,0%,26
Cc1ccccc1CCNC(=O)C(C)C,nt,nt,nt,nt,7%,nt
O=C(NC(=S)Nc1ccc(Cl)c(C(=O)O)c1)c1ccc(OCc2ccccc2)cc1,8%,6%,41,0%,3.5µM*,0
Cc1cccc(C(=O)NC2CC2)c1C,nt,nt,nt,nt,-14%,nt
O=C1CN(C(=O)Cn2c(=O)c3c(ncn3Cc3ccccc3)n(Cc3ccccc3)c2=O)CCN1,nt,nt,nt,nt,10%,nt
S=C(NCCCc1ccccc1)Nc1ccc(Br)cc1Cl,nt,nt,nt,nt,45µM*,nt
Cc1ccc(Cc2c(-c3ccc(C#N)cc3)nc3ccc(Br)cn23)cc1,-6%,-1%,42,-7%,20µM*,-1
CC(=O)Nc1ccc(-c2csc(NC(C)(C)C)n2)cc1,nt,nt,nt,nt,10µM*,nt
NC(=O)C1=C(Nc2ccc(Br)cc2F)c2ccccc2S1(=O)=O,nt,nt,nt,nt,17%,nt
O=C(Cc1ccc2c(c1)OCCCO2)NC1CCCc2c1[nH]c1ccccc21 (stereo not drawn),nt,nt,nt,nt,50µM*,nt
COc1cccc(CN(C)c2nc3ccccc3nc2NS(=O)(=O)c2ccccc2)c1,nt,nt,nt,nt,16%,nt
CCC[C@H](NC(=O)C(C#N)=Cc1cccc(Br)n1)c1ccccc1,nt,nt,nt,nt,7.7µM*,nt
SMILES,Vif-APOBEC3F blk,Glioma ERSR ind,TRPML1 blocker,Vif-APOBEC3G blk,ALOX12 inh,TRPML1 ag
Cc1ccc(SCCNC(=S)Nc2ccccc2)cc1,-8%,-1%,9,0%,?,1
Cc1ccc(C(=O)CSC2=C(C#N)C(c3ccco3)CC(=O)N2)c(C)c1 (stereo not drawn),9%,-3%,-9,-8%,50µM*,16
O=C(O)CN1C(=O)/C(=C\c2cc(Br)ccc2OCc2ccc(Cl)cc2)SC1=S,-7%,-3%,-9,-12%,20µM*,2
OCC1(Cc2ccc(Cl)cc2)CCN(Cc2ccccc2F)CC1,-4%,-2%,-10,-2%,4%,0
CC(C#N)Sc1ncc(-c2ccccc2)[nH]1 (stereo not drawn),nt,nt,nt,nt,6%,nt
CCCN(CC(=O)Nc1ccccc1OC)C(=O)c1cc(-c2ccccc2)nn1-c1ccccc1,-2%,1%,-13,10%,45µM*,3
CCNC(=S)N/N=C/c1cccc(OCc2c(F)cccc2Cl)c1,-8%,0%,-1,-7%,40µM*,2
